# Bioassay records as filed in PubChem.
# An excerpt weighted towards active compounds, which were near 14% of everything screened.
# HCMV inh = qHTS Assay for inhibitors of the human cytomegalovirus (HCMV); 410,000 compounds, 4.5% hits; AID 1259415, 2018; HFF cells, HCMV-luciferase reporter, 72 h; hits give low values; activity change, negative = inhibition, % at 57.5 µM; in the data active = activity change below about -60%; inconclusive = no clear call, values can overlap the other calls; inactive = above about -39%
#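 HFF cells seeded 16 h at 37C, treated with compounds, infected with luciferase-reporter HCMV at MOI 1 PFU/cell; luciferase read at 72 h post infection, normalized to buffer-only and Salinomycin controls.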
# Lassa entry inh = qHTS for Inhibitors of binding or entry into cells for Lassa Virus; Lassa virus pseudotype entry inhibition, cell reporter; Potency, µM (series often up to 37.9 µM), without a hit: top-dose activity change, negative = inhibition, usual class: inhibitors; 300,000 compounds, 1.2% hits; AID 540256, 2011; calls by dose curve; tested in HEK293 cells; note: potency is the fitted concentration of half-maximal effect; nearly all actives have a fitted effect of over 50% in size
# Pf growth 96h = Primary qHTS for delayed death inhibitors of the malarial parasite plastid, 96 hour incubation; P. falciparum luciferase reporter growth, 96 h; Potency, µM (top dose mostly 28.7 µM), for the others: at the highest dose activity change, negative = inhibition, hits mostly inhibitors; 320,000 compounds, 6.9% hits; note: potency is the fitted concentration of half-maximal effect
#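 Plates of compound plus infected erythrocytes (2% hematocrit, 0.05% parasitemia final) incubate 96 hours, 37 C, 5% CO2. Detection reagent added; reduced luminescence from the parasites' luciferase reporter flags inhibition.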
# Pf growth 48h = Primary qHTS for delayed death inhibitors of the malarial parasite plastid, 48 hour incubation. 310,000 compounds, 5.9% hits. AID 504832, 2011. P. falciparum luciferase growth in erythrocytes, 48 h. Potency, µM (titrated, usually from 28.7 µM), inactives show at the highest dose activity change, negative = inhibition, hits mostly inhibitors; note: potency is the fitted concentration of half-maximal effect
#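 Erythrocytes infected with P. falciparum carrying an integrated firefly luciferase reporter (2% hematocrit, 0.1% parasitemia final) were exposed to compounds in RPMI 1640 with 0.5% Albumax at 37 C, 5% CO2. Growth inhibition was scored as reduced luminescence.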
# HCV inhibitor = qHTS Assay for Inhibitors of Hepatitis C Virus (HCV); Huh7.5.1 HCVcc-Cre infection, luciferase reporter, 44 h; Potency, µM (top dose mostly 41.8 µM), for the others: top-dose activity change, negative = inhibition, most hits filed as inhibitors; 340,000 compounds, 3.4% hits; AID 651820, 2012; note: potency is the fitted concentration of half-maximal effect
#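 Cells seeded at 1,000/well and cultured 4 h, then compounds added followed by HCVcc-Cre virus (~0.5 moi). After 44 h further culture, luciferase substrate was added, plates held 15 min at room temperature, and luminescence read for 15 sec.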
# Marburg entry inh = qHTS for inhibitors of binding or entry into cells for Marburg Virus | Marburg virus pseudotyped entry inhibition, cell reporter | Potency, µM (series often up to 37.8 µM), for the others: at the highest dose activity change, negative = inhibition, usual class: inhibitors | 300,000 compounds, 1.8% hits | AID 540276, 2011; calls by dose curve; tested in HEK293 cells; note: potency is the fitted concentration of half-maximal effect
# Active calls of the source: *; i = inactive; ? = inconclusive; . = not tested or not shown; [ ] = remark or other dose. Unless noted, calls come from the whole dose curve; as a rule, active = well fitted inhibition curve with a large enough effect; inconclusive = small, poorly fitted or top-dose-only effect, or another doubt; inactive = no such curve, though single readings can be large or run the other way. % is set by controls: 0 for no effect and ±100 for the full control effect.
SMILES,HCMV inh,Lassa entry inh,Pf growth 96h,Pf growth 48h,HCV inhibitor,Marburg entry inh
COc1ccccc1N1CCN(C(=O)c2noc(C(C)C)c2[N+](=O)[O-])CC1,.,.,13µM*,0%,25%,.
Cc1c(NC(=O)C(C)Sc2nc(N)cc(=O)[nH]2)c(=O)n(-c2ccccc2)n1C (stereo not drawn),-63*,.,-5%,-9%,8%,.
COC(=O)[C@@]12C[C@@H](CC(=O)NCCC(C)C)C(=O)N(Cc3ccccc3)C1=CCC(C)(C)C2,10,.,.,.,.,.
Cc1cc(C)c(C#N)c(SCS(=O)Cc2ccc(Cl)cc2)n1 (stereo not drawn),?,1%,.,?,11µM*,-11%
Cc1ccc(NC(=O)c2ccc(S(=O)(=O)N3CCCC3)cc2)cc1,-31,?,.,.,13%,4%
CCOc1ccc(NC(=O)CC(NC(C)=O)c2ccccc2)cc1S(=O)(=O)N1CCCC1 (stereo not drawn),-9,.,?,?,14%,.
CC(C)(C)c1ccc(-c2n[nH]c(=S)n2-c2ccccc2)cc1,19,1%,2.9µM*,310%,-5%,-3%
CC1CCCN(c2nc(-c3ccccc3O)nc3ccccc23)C1 (stereo not drawn),15,2%[46.1 µM],.,.,.,?
O=C(c1ccc(N2CCN(C(=O)c3ccc(F)c(F)c3)CC2)cc1)c1cccc(F)c1,-72*,.,?,-20%,?,.
COc1cccc(C(=O)Nc2ccc(-n3nncc3-c3ccc(Br)cc3)cc2)c1OC,18,2%[46.1 µM],.,.,.,.
CCOc1ccccc1CNC(=O)CCc1cn(C)c2ccccc12,5,-11%[46.1 µM],21%,-18%,?,6.3µM*
CN(C)C(=O)c1ccc(S(=O)(=O)NCc2ccccc2Cl)s1,-7,19%[46.1 µM],.,.,.,.
CC(=O)c1cccc(NC(=O)C2CCCN(C(=O)c3cnn(-c4ccccc4)c3-n3cccc3)C2)c1 (stereo not drawn),-19,0%[46.1 µM],.,.,.,?
Cc1ccc(CN2C(=O)CSCC2(C)C(=O)NCc2ccccc2)cc1 (stereo not drawn),77,.,.,.,.,.
COc1cc(C(=O)c2cc3c(cc2C)OCO3)cc(OC)c1OC,-68*,.,.,.,.,.
CCOC1=C2[C@H](c3ccc(CC)cc3)N(S(=O)(=O)c3ccc(C)cc3)C[C@H]2n2c(=O)n(-c3ccccc3)c(=O)n2C1,17,.,.,.,.,.
O=C(O)CN1C(=O)/C(=C\c2cccc(OCc3ccccc3F)c2)SC1=S,-76*,7%,?,25%,-7%,27%[46.1 µM]
CN1CCN(c2ccc(Cl)cc2NC(=O)c2cc(=O)[nH]c3ccccc23)CC1,-98*,.,?,?,-25%,.
CCS(=O)(=O)N(C)C[C@@H]1OCc2ccccc2-c2c(n(C)c3ccccc23)C(=O)N([C@H](C)CO)C[C@@H]1C,-7,.,.,.,.,.
COc1c(O[C@H]2O[C@@H](CO)[C@@H](O)[C@@H](O)[C@@H]2O)cc2c(c1OC)-c1ccc(SC)c(=O)cc1[C@H](NC(C)=O)CC2,.,.,-2%[12.8 µM],4%[12.8 µM],.,.
O=C(Nc1nc2ccc(S(=O)(=O)N3CCCC3)cc2s1)C1CCCCC1,-62*,-25%,1%,?,?,?
Cc1cc(C)c2oc(C(=O)Nc3nc4ccc(Cl)cc4s3)cc(=O)c2c1,8,3%[46.1 µM],.,.,.,-5%[46.1 µM]
O=C(N/N=C/c1cccnc1)c1ccccc1OCc1cccc(Br)c1,?,-15%,-86%,?,?,?
COc1ccc(Cl)cc1NC(=O)COC(=O)C1=NNC(=O)CC1,-67*,?,.,.,?,8%
O=C(c1ccc(COc2ccc(Cl)cc2)o1)N1N=C(C(F)F)CC1(O)C(F)F (stereo not drawn),-70*,-16%,3%,1%,?,-30%
SMILES,HCMV inh,Lassa entry inh,Pf growth 96h,Pf growth 48h,HCV inhibitor,Marburg entry inh
CC1C/C(=N\NC(=O)c2cccnc2)CC(C)(C)C1 (stereo not drawn),-34,6%,5%,13%,16%,4%
COc1ccc(C(=O)Nc2ccc3nc4c(c(Nc5ccccc5OC)c3c2)CCCC4)c(OC)c1,-9,-4%[46.1 µM],.,.,.,2.5µM*
COc1cccc(-c2nc(SCc3cc(=O)c4ccc(C)c(C)c4[nH]3)n[nH]2)c1,-16,-4%[46.1 µM],.,.,.,.
N#C/C(=C\Nc1ccccc1O)c1nc2ccccc2o1,-95*,?,10µM*,1.7µM*,10µM*,?
Cc1cc(C)c(C#N)c(Oc2ccc(O)cc2)n1,-7,.,5.2µM*,4%,?,.
COc1ccc(NC(=O)c2cccc(S(=O)(=O)Nc3ccc(Br)cc3)c2)cn1,-90*,?,0%,12%,?,?
COc1ccc(C2C=C(c3ccccc3)Nc3nc(NC(=O)/C=C/c4ccc(Cl)cc4)nn32)cc1 (stereo not drawn),1,1%[46.1 µM],.,.,.,-6%[46.1 µM]
O=C(c1cnn(-c2cccc(F)c2)c1-n1cccc1)N1CCN(c2ccccc2F)CC1,0,-4%[46.1 µM],.,.,.,.
CCOC(=O)C1=C(c2ccccc2)NC(SCC(=O)NC2CCCCC2)=C(C#N)C1c1ccco1 (stereo not drawn),-33,?,16%,12µM*,?,?
CCOc1ccc(OCC(=O)Nc2ccccc2N2CCCC2)cc1,-20,?,12µM*,?,?,-28%
COc1ccc(N2C(=O)CSC23C(=O)N(CC(=O)NCCc2ccccc2)c2ccccc23)cc1 (stereo not drawn),14,-3%[46.1 µM],.,.,.,.
CC(C)C(=O)Nc1nc2cc3c(cc2s1)OCO3,-11,.,96%,107%,?,.
Cc1ccc(NC(=O)CNc2cccc(C)c2C)c(C)c1,-19,29%,?,-29%,?,6%
CCN1CCN(C(C(=O)NC2CCCC2)c2ccc(Cl)cc2)CC1 (stereo not drawn),5,.,12µM*,.,3%,.
O=C(CCS(=O)(=O)c1ccc(Br)cc1)Nc1ccc(Cl)c(C(F)(F)F)c1,?,-20%[46.1 µM],.,.,.,.
Cc1ccc(C(C(=O)NC2CCCCC2)N2CCCC2)cc1 (stereo not drawn),-6,8%,?,31%,6%,-16%
Cc1ccc(S(=O)(=O)N2CCN(C(=O)C3CCN(C(=O)c4ccc(F)cc4)CC3)CC2)c(C)c1,-30,?,?,13µM*,11µM*,?
CN1C(=O)C2(c3ccccc31)N(C)CC(c1ccccc1)C21SC(=S)N(Cc2ccco2)C1=O (stereo not drawn),-62*,?,15µM*,1.3µM*,10µM*,?
COc1ncccc1-c1cc2nc(NCCNC(C)=O)n(C)c(=O)c2s1,10,.,.,.,.,.
